The values that follow come from PubChem BioAssay AID1159580 (chemical genetic matrix, 2015).

Screen size: about 5,500 compounds; about 2,000 (36%) were called active. Inconclusive results (about 18%) are left out. This is one part of the list. A number with no mark means an inactive call. No stated cut-off is given here; in the data, active means normalized growth mostly below about 0.91 (no sharp cut-off); inconclusive means no clear call, values can overlap the other calls; inactive means mostly above about 0.92.

The nature of the assay: chemical genetic growth profiling, strain panel (AID 1159580).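 Further: tested at 20 µM; growth read once vehicle control cultures reached saturation at 30 °C; 1 = growth at the plate median or of vehicle wells; lower values mean less growth of the strain.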 Conditions: growth OD.
Setting [1] is: S. cerevisiae deletion strains, locus YAL013W, strain DEP1, hits give low values.
Where [2] appears, read: S. cerevisiae deletion strains, locus YBR229C, strain ROT2, hits give low values.
[3] abbreviates: S. cerevisiae deletion strains, locus YDL101C, strain DUN1, hits give low values.
[4] abbreviates: S. cerevisiae deletion strains, locus YDR150W, strain NUM1, hits give low values.
Where [5] appears, read: S. cerevisiae deletion strains, locus YEL061C, strain CIN8, hits give low values.
The mark [6] stands for this setting: S. cerevisiae deletion strains, locus YGR078C, strain PAC10, hits give low values.
Setting [7] is: S. cerevisiae deletion strains, locus YGR229C, strain SMI1, hits give low values.
[8] abbreviates: S. cerevisiae deletion strains, locus YHR030C, strain SLT2, hits give low values.
[9] abbreviates: S. cerevisiae deletion strains, locus YHR087W, strain rtc3, hits give low values.
[10] abbreviates: S. cerevisiae deletion strains, locus YJL187C, strain SWE1, hits give low values.
The mark [11] stands for this setting: S. cerevisiae deletion strains, locus YJR043C, strain POL32, hits give low values.
Setting [12] is: S. cerevisiae deletion strains, locus YJR075W, strain HOC1, hits give low values.
Where [13] appears, read: S. cerevisiae deletion strains, locus YKL190W, strain CNB1, hits give low values.
Setting [14] is: S. cerevisiae deletion strains, locus YLR039C, strain RIC1, hits give low values.
Setting [15] is: S. cerevisiae deletion strains, locus YLR058C, strain SHM2 (second series), hits give low values.
Setting [16] is: S. cerevisiae deletion strains, locus YLR085C, strain ARP6, hits give low values.
Where [17] appears, read: S. cerevisiae deletion strains, locus YLR262C, strain YPT6, hits give low values.
[18] abbreviates: S. cerevisiae deletion strains, locus YML094W, strain GIM5, hits give low values.
Setting [19] is: S. cerevisiae deletion strains, locus YMR219W, strain ESC1, hits give low values.
The mark [20] stands for this setting: S. cerevisiae deletion strains, locus YMR263W, strain SAP30, hits give low values.
[21] abbreviates: S. cerevisiae deletion strains, locus YNL153C, strain GIM3, hits give low values.
Setting [22] is: S. cerevisiae deletion strains, locus YNL298W, strain CLA4 (second series), hits give low values.
The mark [23] stands for this setting: S. cerevisiae deletion strains, locus YNL322C, strain KRE1, hits give low values.
Setting [24] is: S. cerevisiae deletion strains, locus YNR030W, strain Alg12, hits give low values.
Where [25] appears, read: S. cerevisiae deletion strains, locus YOL006C, strain TOP1, hits give low values.
[26] abbreviates: S. cerevisiae deletion strains, locus YPL055C, strain LGE1, hits give low values.
Setting [27] is: S. cerevisiae deletion strains, locus YPL241C, strain CIN2, hits give low values.
[28] abbreviates: S. cerevisiae deletion strains, locus YPR135W, strain CTF4, hits give low values.
The mark [29] stands for this setting: S. cerevisiae strains, strain wild type, hits give low values.
Setting [30] is: S. cerevisiae deletion strains, locus YAL040C, strain CLN3, hits give low values.
Setting [31] is: S. cerevisiae deletion strains, locus YDR363W, strain ESC2, hits give low values.
[32] abbreviates: S. cerevisiae deletion strains, locus YER002W, strain NOP16, hits give low values.
The mark [33] stands for this setting: S. cerevisiae deletion strains, locus YMR307W, strain GAS1, hits give low values.
Where [34] appears, read: S. cerevisiae deletion strains, locus YNL197C, strain WHI3, hits give low values.
Setting [35] is: S. cerevisiae deletion strains, locus YNL224C, strain SQS1, hits give low values.
Where [36] appears, read: S. cerevisiae deletion strains, locus YOR083W, strain WHI5 (second series), hits give low values.
Where [37] appears, read: S. cerevisiae deletion strains, locus YNL128W, strain TEP1, hits give low values.

Turning to `COc1cccc(NC(N)=S)c1`, the normalized growth reads like this: under setting [1], 1.02; under setting [2], 1.01; under setting [3], 1.02; under setting [4], 0.992; under setting [5], 1.01; under setting [6], 1.01. Further, the normalized growth by setting is: under setting [7], 0.993; under setting [8], 1.08; under setting [9], 0.997; under setting [10], 1.01; under setting [11], 1.01; under setting [12], 0.991. Moreover, the normalized growth under setting [13] was 0.985; the normalized growth under setting [14] was 1.03; the normalized growth under setting [15] was 1.03; the normalized growth under setting [16] is 1.02; the normalized growth under setting [17] is 1.05; the normalized growth under setting [18] is 1. In addition, the normalized growth was 1.01 under setting [19]; 1.01 under setting [20]; 0.998 under setting [21]; 1.03 under setting [22]; 0.995 under setting [23]; 1.01 under setting [24]. Besides, the normalized growth by setting is: under setting [25], 1.05; under setting [26], 0.984; under setting [27], 0.964; under setting [28], 1.12; under setting [29], 0.993.

Regarding `c1cc(CN2CCCCC2)cc(OCCCNc2nc3ccccc3s2)c1`, the normalized growth is, setting by setting: under setting [1], 1; under setting [30], 0.908; (S. cerevisiae deletion strains, locus YCL061C, strain MRC1 (second series), hits give low values) 1.01; under setting [4], 1.02; under setting [31], 0.997; under setting [32], 0.936. Also, the normalized growth is, setting by setting: under setting [20], 1.01; under setting [33], 1.01; under setting [34], 1.04; under setting [35], 1.06; under setting [23], 0.992; under setting [36], 1.03.

Take `COc1cccc(Nc2nc3ccccc3s2)c1`: the normalized growth is, setting by setting: under setting [1], 0.728 (active); under setting [2], 0.709 (active); under setting [3], 0.724 (active); under setting [4], 0.877; under setting [5], 0.533 (active); under setting [6], 0.827 (active). Also, the normalized growth is 0.112 (active) under setting [8]; 0.688 (active) under setting [9]; 0.682 (active) under setting [10]; 0.856 (active) under setting [11]; 0.711 (active) under setting [12]; 0.163 (active) under setting [14]. Besides, the normalized growth under setting [15] was 0.914 (active); the normalized growth under setting [16] is 0.138 (active); the normalized growth under setting [17] is 0.187 (active); the normalized growth under setting [18] was 0.66 (active); the normalized growth under setting [19] was 0.804 (active); the normalized growth under setting [20] was 0.795 (active). In addition, the normalized growth runs as follows: under setting [33], 0.208 (active); under setting [21], 0.799 (active); under setting [22], 0.421 (active); under setting [23], 0.943 (active); under setting [24], 0.575 (active); under setting [26], 0.548 (active). In addition, the normalized growth by setting is: under setting [27], 0.485 (active); under setting [28], 0.264 (active); under setting [29], 0.598 (active).

Take `COc1cccc(C(=O)NCCN2CCN(c3ccc(Cl)cc3)CC2)c1`: the normalized growth is, setting by setting: under setting [30], 0.992; under setting [4], 1.01; under setting [31], 1.01; under setting [32], 1.02; under setting [6], 1.01; under setting [7], 1. Also, the normalized growth is, setting by setting: under setting [33], 1.01; under setting [21], 1.01; (S. cerevisiae deletion strains, locus YNL175C, strain NOP13, hits give low values) 1.03; under setting [34], 1.01; under setting [35], 1.03; under setting [36], 1.03. Moreover, the normalized growth under setting [27] was 1.01.

On to `Cc1cccc(C(=O)c2ccccc2C(=O)O)c1`, for which the normalized growth is 1.01 under setting [1]; 1.02 under setting [2]; 1 under setting [3]; 0.905 under setting [4]; 1.01 under setting [5]; 0.997 under setting [6]. For the same compound, the normalized growth by setting is: under setting [8], 1.06; under setting [9], 1.01; under setting [10], 0.998; under setting [11], 1.02; under setting [12], 1; under setting [13], 0.997. For the same compound, the normalized growth is 0.986 under setting [14]; 1.01 under setting [15]; 1.03 under setting [16]; 0.984 under setting [17]; 1.01 under setting [18]; 1.01 under setting [19]. Also, the normalized growth was 0.991 under setting [20]; 1.01 under setting [37]; 1.02 under setting [21]; 1.04 under setting [22]; 0.993 under setting [23]; 1.01 under setting [24]. The normalized growth reads like this: under setting [26], 1.02; under setting [27], 1.01; under setting [28], 1.02.

For `COc1cccc(NC(=O)NC2Cc3ccccc3C2)c1`, the normalized growth reads like this: under setting [1], 0.975; under setting [2], 0.998; under setting [3], 0.991; (S. cerevisiae deletion strains, locus YDL134C, strain PPH21, hits give low values) 0.989; under setting [4], 0.867; under setting [5], 1. The normalized growth by setting is: under setting [6], 0.989; under setting [8], 0.929; under setting [9], 1; under setting [10], 0.998; under setting [11], 0.982; under setting [12], 0.996. Moreover, the normalized growth is 0.996 under setting [13]; 0.996 under setting [14]; 0.992 under setting [15]; 0.952 under setting [16]; 0.96 under setting [17]; 0.992 under setting [18]. In addition, the normalized growth is, setting by setting: under setting [19], 0.99; under setting [20], 0.927; under setting [33], 0.999; under setting [21], 0.994; under setting [22], 0.973; under setting [23], 1.01. For the same compound, the normalized growth is 0.978 under setting [24]; 0.937 under setting [25]; 0.883 under setting [26]; 0.986 under setting [27]; 0.877 under setting [28].

Regarding `COc1cccc(C(=O)N/N=C(/C)c2ccccc2O)c1`, the normalized growth by setting is: under setting [1], 0.975; under setting [2], 0.961; (S. cerevisiae deletion strains, locus YCL061C, strain MRC1, hits give low values) 0.915; under setting [3], 0.93; under setting [4], 0.92; under setting [5], 0.982. The normalized growth was 0.955 under setting [6]; 0.466 (active) under setting [8]; 0.981 under setting [9]; 0.958 under setting [11]; 0.969 under setting [12]; 0.802 (active) under setting [13]. Besides, the normalized growth by setting is: under setting [14], 0.618 (active); under setting [15], 0.994; under setting [16], 0.395 (active); under setting [17], 0.625 (active); under setting [18], 0.817 (active); under setting [19], 0.987. For the same compound, the normalized growth by setting is: under setting [20], 0.969; under setting [33], 0.537 (active); under setting [37], 0.871 (active); under setting [21], 0.973; under setting [22], 0.805 (active); under setting [23], 0.985. For the same compound, the normalized growth by setting is: under setting [24], 0.759 (active); under setting [26], 0.991; under setting [27], 0.791 (active); under setting [28], 0.592 (active); under setting [29], 0.777 (active).
